The supplement of paper PMC12494721
Counter-ions that a name gives are not always drawn.

Each compound was assayed on Klebsiella aerogenes DSM 30053 (assay: fold change of Histamine concentration vs plate DMSO controls (fold change (ratio)); higher = more amine produced, active = hit call of the paper (significant change in both replicates, either direction)). Conditions: 20 µM; incubation time: 27 h, anaerobic, 37 °C.
Outline: (§1)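 Using LC–triple-quadrupole MS with dynamic MRM, amines were quantified against external calibration curves and corrected for drift within each batch. Samples were whole anaerobic mGAM cultures of four gut strains, grown 27 h at 37 °C from OD 0.1 before 1:1 dilution, extracted with cold acetonitrile/methanol containing 0.1% formic acid and centrifuged. Compounds were present at 20 µM final (sweeteners at 50 µM final). The numbers are fold changes versus plate DMSO controls, each the mean of 2 biological replicates.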
`C#C[C@]1(O)C=C[C@H]2[C@@H]3CCC4=CC(=O)CC[C@@H]4[C@H]3CC[C@@]21CC` [Gestodene] was tested, and the “fold change of Histamine concentration” value was 1 (inactive). With `O=C(O)COc1ccc(Cl)cc1Cl` the “fold change of Histamine concentration” value was 0.958 (inactive). `CC1COC(Cn2cncn2)(c2ccc(Oc3ccc(Cl)cc3)cc2Cl)O1` (configuration not stated) was tested, and the “fold change of Histamine concentration” value was 1.01 (inactive). For `CC(C)OC(=O)Nc1cccc(Cl)c1`, the “fold change of Histamine concentration” value was 0.972 (inactive). With `CCOc1ccc(C(C)(C)COCc2cccc(Oc3ccccc3)c2)cc1` the “fold change of Histamine concentration” value was 0.97 (inactive). For `COC(=O)N(OC)c1ccccc1COc1ccn(-c2ccc(Cl)cc2)n1`, the “fold change of Histamine concentration” value was 1.02 (inactive). With `CC(O)(CS(=O)(=O)c1ccc(F)cc1)C(=O)Nc1ccc(C#N)c(C(F)(F)F)c1` (configuration not stated) [Bicalutamide] the “fold change of Histamine concentration” value was 0.914 (inactive). In the case of `CON(C)C(=O)Nc1ccc(Cl)c(Cl)c1`, the “fold change of Histamine concentration” value is reported as 0.924 (inactive). `C[N+]1(C)[C@@H]2CC[C@H]1C[C@@H](OC(=O)C(CO)c1ccccc1)C2` (some centres not stated) [Methylatropine nitrate] was tested, and the “fold change of Histamine concentration” value was 0.978 (inactive). In the case of `COCc1cnc(C2=NC(C)(C(C)C)C(=O)N2)c(C(=O)O)c1` (configuration not stated), the “fold change of Histamine concentration” value is reported as 1.03 (inactive). With `CO/N=C(/C(=O)OC)c1ccccc1CO/N=C(\C)c1cccc(C(F)(F)F)c1` the “fold change of Histamine concentration” value was 1.02 (inactive). `COC(=O)N(C(=O)N1CO[C@@]2(C(=O)OC)Cc3cc(Cl)ccc3C2=N1)c1ccc(OC(F)(F)F)cc1` was tested, and the “fold change of Histamine concentration” value was 0.975 (inactive). With `COc1ccc(C(CN(C)C)C2(O)CCCCC2)cc1` (configuration not stated) [Venlafaxine] the “fold change of Histamine concentration” value was 1.04 (inactive). For `C1CCc2nnnn2CC1` [Pentylenetetrazole], the “fold change of Histamine concentration” value was 0.957 (inactive). `CC(C)CC(N(C)C)C1(c2ccc(Cl)cc2)CCC1` (configuration not stated) [Sibutramine hydrochloride] was tested, and the “fold change of Histamine concentration” value was 1.05 (inactive). In the case of `OC(c1ccccc1)(c1ccccc1)C1CCNCC1` [Azacyclonol], the “fold change of Histamine concentration” value is reported as 1.06 (inactive). `CNC(=O)Oc1cccc(/N=C/N(C)C)c1` was tested, and the “fold change of Histamine concentration” value was 1.02 (inactive). In the case of `O=C(O)c1nc(Cl)ccc1Cl`, the “fold change of Histamine concentration” value is reported as 1.01 (inactive). For `CNC(=O)c1cc(C#N)cc(C)c1NC(=O)c1cc(Br)nn1-c1ncccc1Cl`, the “fold change of Histamine concentration” value was 1 (inactive). In the case of `C[N+]1([O-])[C@@H]2C[C@@H](OC(=O)[C@H](CO)c3ccccc3)C[C@H]1[C@@H]1O[C@@H]12` (some centres not stated) [Scopolamin-N-oxide hydrobromide], the “fold change of Histamine concentration” value is reported as 0.988 (inactive). `CCC(=O)O[C@@](Cc1ccccc1)(c1ccccc1)[C@@H](C)CN(C)C` [Levopropoxyphene napsylate] was tested, and the “fold change of Histamine concentration” value was 0.942 (inactive). For `CNC(=O)CSP(=S)(OC)OC`, the “fold change of Histamine concentration” value was 1.07 (inactive). In the case of `CC(C)[N+](C)(CCC(C(N)=O)(c1ccccc1)c1ccccc1)C(C)C` [Isopropamide iodide], the “fold change of Histamine concentration” value is reported as 1.01 (inactive). In the case of `COCC(=O)N(c1c(C)cccc1C)[C@H](C)C(=O)OC`, the “fold change of Histamine concentration” value is reported as 1 (inactive). For `O=C1c2ccccc2C(=O)N1SC(Cl)(Cl)Cl`, the “fold change of Histamine concentration” value was 1 (inactive). `O=C1C2CC=CCC2C(=O)N1SC(Cl)(Cl)Cl` (configuration not stated) was tested, and the “fold change of Histamine concentration” value was 1.02 (inactive). With `CN(C)C(=O)Oc1cc(OC(=O)N(C)C)cc(C(O)CNC(C)(C)C)c1` (configuration not stated) [Bambuterol hydrochloride] the “fold change of Histamine concentration” value was 1.03 (inactive). For `CC(C)N(C)S(=O)(=O)NC(=O)c1cc(-n2c(=O)cc(C(F)(F)F)n(C)c2=O)c(F)cc1Cl`, the “fold change of Histamine concentration” value was 0.99 (inactive). For `CC[C@H]1CCC[C@H](O[C@H]2CC[C@H](N(C)C)[C@@H](C)O2)[C@@H](C)C(=O)C2=C[C@@H]3[C@@H](C=C(C)[C@@H]4C[C@@H](O[C@@H]5O[C@@H](C)[C@H](OC)[C@@H](OC)[C@H]5OC)C[C@@H]34)[C@@H]2CC(=O)O1.CC[C@H]1CCC[C@H](O[C@H]2CC[C@H](N(C)C)[C@@H](C)O2)[C@@H](C)C(=O)C2=C[C@H]3[C@@H]4C[C@H](O[C@@H]5O[C@@H](C)[C@H](OC)[C@@H](OC)[C@H]5OC)C[C@H]4C=C[C@H]3C2CC(=O)O1`, the “fold change of Histamine concentration” value was 0.93 (inactive). For `C[N+]1(C)CCCC(OC(=O)C(O)(c2ccccc2)c2ccccc2)C1` (configuration not stated) [Mepenzolate bromide], the “fold change of Histamine concentration” value was 0.962 (inactive). In the case of `COc1cccc(C(=O)NN(C(=O)c2cc(C)cc(C)c2)C(C)(C)C)c1C`, the “fold change of Histamine concentration” value is reported as 0.994 (inactive). For `Cc1cccc(C)c1NC1=NCCCS1` [Xylazine], the “fold change of Histamine concentration” value was 1.09 (inactive). In the case of `CCN(C)C(=O)Oc1cccc([C@H](C)N(C)C)c1` [Rivastigmine], the “fold change of Histamine concentration” value is reported as 0.987 (inactive). In the case of `CCCCCCCCCCCCN=C(N)N`, the “fold change of Histamine concentration” value is reported as 1.03 (inactive). In the case of `CO/C=C(/C(=O)OC)c1ccccc1Oc1cc(Oc2ccccc2C#N)ncn1`, the “fold change of Histamine concentration” value is reported as 0.996 (inactive). With `O=C(O[C@H]1C[N+]2(CCCOc3ccccc3)CCC1CC2)C(O)(c1cccs1)c1cccs1` [Aclidinium bromide] the “fold change of Histamine concentration” value was 1.05 (inactive).

What follows are compounds tested on Clostridium sporogenes DSM 1664 (assay: fold change of Tryptamine concentration vs plate DMSO controls (fold change (ratio)); higher = more amine produced, active = hit call of the paper (significant change in both replicates, either direction)). Conditions: 20 µM; incubation time: 27 h, anaerobic, 37 °C.
Outline: as §1
In the case of `C#C[C@]1(O)C=C[C@H]2[C@@H]3CCC4=CC(=O)CC[C@@H]4[C@H]3CC[C@@]21CC` [Gestodene], the “fold change of Tryptamine concentration” value is reported as 1.03 (inactive). `O=C(O)COc1ccc(Cl)cc1Cl` was tested, and the “fold change of Tryptamine concentration” value was 1.02 (inactive). `CC1COC(Cn2cncn2)(c2ccc(Oc3ccc(Cl)cc3)cc2Cl)O1` (configuration not stated) was tested, and the “fold change of Tryptamine concentration” value was 0.964 (inactive). For `CC(C)OC(=O)Nc1cccc(Cl)c1`, the “fold change of Tryptamine concentration” value was 0.989 (inactive). For `CCOc1ccc(C(C)(C)COCc2cccc(Oc3ccccc3)c2)cc1`, the “fold change of Tryptamine concentration” value was 1.03 (inactive). For `COC(=O)N(OC)c1ccccc1COc1ccn(-c2ccc(Cl)cc2)n1`, the “fold change of Tryptamine concentration” value was 1.02 (inactive). `CC(O)(CS(=O)(=O)c1ccc(F)cc1)C(=O)Nc1ccc(C#N)c(C(F)(F)F)c1` (configuration not stated) [Bicalutamide] was tested, and the “fold change of Tryptamine concentration” value was 1.09 (inactive). With `CON(C)C(=O)Nc1ccc(Cl)c(Cl)c1` the “fold change of Tryptamine concentration” value was 1.02 (inactive). With `C[N+]1(C)[C@@H]2CC[C@H]1C[C@@H](OC(=O)C(CO)c1ccccc1)C2` (some centres not stated) [Methylatropine nitrate] the “fold change of Tryptamine concentration” value was 0.99 (inactive). In the case of `COCc1cnc(C2=NC(C)(C(C)C)C(=O)N2)c(C(=O)O)c1` (configuration not stated), the “fold change of Tryptamine concentration” value is reported as 1.11 (inactive). With `CO/N=C(/C(=O)OC)c1ccccc1CO/N=C(\C)c1cccc(C(F)(F)F)c1` the “fold change of Tryptamine concentration” value was 0.956 (inactive). For `COC(=O)N(C(=O)N1CO[C@@]2(C(=O)OC)Cc3cc(Cl)ccc3C2=N1)c1ccc(OC(F)(F)F)cc1`, the “fold change of Tryptamine concentration” value was 1.03 (inactive). `COc1ccc(C(CN(C)C)C2(O)CCCCC2)cc1` (configuration not stated) [Venlafaxine] was tested, and the “fold change of Tryptamine concentration” value was 0.942 (inactive). `C1CCc2nnnn2CC1` [Pentylenetetrazole] was tested, and the “fold change of Tryptamine concentration” value was 0.963 (inactive). With `CC(C)CC(N(C)C)C1(c2ccc(Cl)cc2)CCC1` (configuration not stated) [Sibutramine hydrochloride] the “fold change of Tryptamine concentration” value was 0.976 (inactive). In the case of `OC(c1ccccc1)(c1ccccc1)C1CCNCC1` [Azacyclonol], the “fold change of Tryptamine concentration” value is reported as 1.02 (inactive). With `CNC(=O)Oc1cccc(/N=C/N(C)C)c1` the “fold change of Tryptamine concentration” value was 1.04 (inactive). `O=C(O)c1nc(Cl)ccc1Cl` was tested, and the “fold change of Tryptamine concentration” value was 0.99 (inactive). `CNC(=O)c1cc(C#N)cc(C)c1NC(=O)c1cc(Br)nn1-c1ncccc1Cl` was tested, and the “fold change of Tryptamine concentration” value was 1.2 (inactive). `C[N+]1([O-])[C@@H]2C[C@@H](OC(=O)[C@H](CO)c3ccccc3)C[C@H]1[C@@H]1O[C@@H]12` (some centres not stated) [Scopolamin-N-oxide hydrobromide] was tested, and the “fold change of Tryptamine concentration” value was 1.01 (inactive). For `CCC(=O)O[C@@](Cc1ccccc1)(c1ccccc1)[C@@H](C)CN(C)C` [Levopropoxyphene napsylate], the “fold change of Tryptamine concentration” value was 1.04 (inactive). For `CNC(=O)CSP(=S)(OC)OC`, the “fold change of Tryptamine concentration” value was 1.01 (inactive). For `CC(C)[N+](C)(CCC(C(N)=O)(c1ccccc1)c1ccccc1)C(C)C` [Isopropamide iodide], the “fold change of Tryptamine concentration” value was 0.99 (inactive). For `COCC(=O)N(c1c(C)cccc1C)[C@H](C)C(=O)OC`, the “fold change of Tryptamine concentration” value was 1.01 (inactive). `O=C1c2ccccc2C(=O)N1SC(Cl)(Cl)Cl` was tested, and the “fold change of Tryptamine concentration” value was 0.983 (inactive). For `O=C1C2CC=CCC2C(=O)N1SC(Cl)(Cl)Cl` (configuration not stated), the “fold change of Tryptamine concentration” value was 1.04 (inactive). For `CN(C)C(=O)Oc1cc(OC(=O)N(C)C)cc(C(O)CNC(C)(C)C)c1` (configuration not stated) [Bambuterol hydrochloride], the “fold change of Tryptamine concentration” value was 1.03 (inactive). With `CC(C)N(C)S(=O)(=O)NC(=O)c1cc(-n2c(=O)cc(C(F)(F)F)n(C)c2=O)c(F)cc1Cl` the “fold change of Tryptamine concentration” value was 1.03 (inactive). In the case of `CC[C@H]1CCC[C@H](O[C@H]2CC[C@H](N(C)C)[C@@H](C)O2)[C@@H](C)C(=O)C2=C[C@@H]3[C@@H](C=C(C)[C@@H]4C[C@@H](O[C@@H]5O[C@@H](C)[C@H](OC)[C@@H](OC)[C@H]5OC)C[C@@H]34)[C@@H]2CC(=O)O1.CC[C@H]1CCC[C@H](O[C@H]2CC[C@H](N(C)C)[C@@H](C)O2)[C@@H](C)C(=O)C2=C[C@H]3[C@@H]4C[C@H](O[C@@H]5O[C@@H](C)[C@H](OC)[C@@H](OC)[C@H]5OC)C[C@H]4C=C[C@H]3C2CC(=O)O1`, the “fold change of Tryptamine concentration” value is reported as 0.96 (inactive). With `C[N+]1(C)CCCC(OC(=O)C(O)(c2ccccc2)c2ccccc2)C1` (configuration not stated) [Mepenzolate bromide] the “fold change of Tryptamine concentration” value was 1 (inactive). For `COc1cccc(C(=O)NN(C(=O)c2cc(C)cc(C)c2)C(C)(C)C)c1C`, the “fold change of Tryptamine concentration” value was 0.948 (inactive). With `Cc1cccc(C)c1NC1=NCCCS1` [Xylazine] the “fold change of Tryptamine concentration” value was 1.01 (inactive). `CCN(C)C(=O)Oc1cccc([C@H](C)N(C)C)c1` [Rivastigmine] was tested, and the “fold change of Tryptamine concentration” value was 1.18 (inactive). `CCCCCCCCCCCCN=C(N)N` was tested, and the “fold change of Tryptamine concentration” value was 0.927 (inactive). In the case of `CO/C=C(/C(=O)OC)c1ccccc1Oc1cc(Oc2ccccc2C#N)ncn1`, the “fold change of Tryptamine concentration” value is reported as 1.02 (inactive). `O=C(O[C@H]1C[N+]2(CCCOc3ccccc3)CCC1CC2)C(O)(c1cccs1)c1cccs1` [Aclidinium bromide] was tested, and the “fold change of Tryptamine concentration” value was 1.01 (inactive).
